Experimental data published in PubChem BioAssay (NCI).
The panel holds about 83,000 compounds, 20% with a hit somewhere; the sample as a whole holds those more often.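 Results are percent growth after 48 hours of single-concentration exposure. 100 means growth as in untreated cells, lower positive values show inhibition; negative values down to -100 show cell death.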 Activity calls are given as the source filed them. The calls were made as follows: active = growth percent below 10; inactive = the rest.

Tests used:
Test in all cases: NCI-60 one-dose screen, 48 h (100 = growth as untreated, 0 = no growth, -100 = all killed)
Settings in all cases: 10 µM
786-0 renal = system: 786-0 renal
MALME-3M melanoma = system: MALME-3M melanoma
MDA-MB-231 breast = system: MDA-MB-231 breast
SF-268 CNS = system: SF-268 CNS
SF-295 CNS = system: SF-295 CNS
UACC-257 melanoma = system: UACC-257 melanoma
UACC-62 melanoma = system: UACC-62 melanoma
SK-MEL-28 melanoma = system: SK-MEL-28 melanoma
SK-MEL-2 melanoma = system: SK-MEL-2 melanoma
EKVX NSCLC = system: EKVX NSCLC
SN12C renal = system: SN12C renal
UO-31 renal = system: UO-31 renal
TK-10 renal = system: TK-10 renal
CAKI-1 renal = system: CAKI-1 renal
A498 renal = system: A498 renal
OVCAR-8 ovarian = system: OVCAR-8 ovarian
OVCAR-5 ovarian = system: OVCAR-5 ovarian
IGROV1 ovarian = system: IGROV1 ovarian
OVCAR-3 ovarian = system: OVCAR-3 ovarian
HS 578T breast = system: HS 578T breast

Measured: growth

COc1cccc(C(=O)CSc2nc(-c3ccc(OCc4ccccc4)c(OC)c3)c(C#N)c(=O)[nH]2)c1
inactive: 786-0 renal 85.7% | MALME-3M melanoma 98.3% | MDA-MB-231 breast 91.1% | SF-268 CNS 97.4% | SF-295 CNS 95.2% | UACC-257 melanoma 94% | UACC-62 melanoma 90.9% | SK-MEL-28 melanoma 96.5% | SK-MEL-2 melanoma 91.7% | EKVX NSCLC 97.1% | SN12C renal 85.6% | UO-31 renal 82.8% | TK-10 renal 94.7% | CAKI-1 renal 90.8% | A498 renal 95.4% | OVCAR-8 ovarian 105% | OVCAR-5 ovarian 100% | IGROV1 ovarian 106% | OVCAR-3 ovarian 106% | HS 578T breast 90.8%

Cc1cc(N=C2NC(=O)S/C2=C\c2ccc(F)cc2)n[nH]1
active: MALME-3M melanoma -7% | MDA-MB-231 breast 9.79% | UACC-62 melanoma -19.6% | SK-MEL-28 melanoma -7.09%
inactive: 786-0 renal 10.3% | SF-268 CNS 29% | SF-295 CNS 12.1% | UACC-257 melanoma 19.6% | SK-MEL-2 melanoma 11% | EKVX NSCLC 15.2% | SN12C renal 22.8% | UO-31 renal 12.1% | TK-10 renal 32.7% | CAKI-1 renal 21.2% | A498 renal 64% | OVCAR-8 ovarian 12.2% | OVCAR-5 ovarian 31% | IGROV1 ovarian 25.3% | OVCAR-3 ovarian 20.2% | HS 578T breast 10%

COc1ccc(Cc2nn(CC(=O)N/N=C/c3ccc([N+](=O)[O-])cc3)c(=O)c3c(C)noc23)cc1
inactive: 786-0 renal 26.3% | MALME-3M melanoma 53% | MDA-MB-231 breast 61.2% | SF-268 CNS 77.7% | SF-295 CNS 92.7% | UACC-257 melanoma 92.8% | UACC-62 melanoma 73.9% | SK-MEL-28 melanoma 80.3% | SK-MEL-2 melanoma 99.1% | EKVX NSCLC 86.6% | SN12C renal 39% | UO-31 renal 63% | TK-10 renal 101% | CAKI-1 renal 53.2% | A498 renal 111% | OVCAR-8 ovarian 56.6% | OVCAR-5 ovarian 90.2% | IGROV1 ovarian 82.9% | OVCAR-3 ovarian 45.1% | HS 578T breast 48.8%

CC1(C)CC[C@]2(C(=O)O)CC[C@]3(C)C(=CCC4[C@@]5(C)C[C@@H](O)[C@@H]6OC(c7cccc(F)c7)OC[C@@]6(C)C5CC[C@]43C)C2C1 (stereo not given in full)
inactive: 786-0 renal 59.3% | MALME-3M melanoma 70% | MDA-MB-231 breast 60.7% | SF-268 CNS 55.6% | SF-295 CNS 42.7% | UACC-257 melanoma 67.8% | UACC-62 melanoma 49.7% | SK-MEL-28 melanoma 66% | SK-MEL-2 melanoma 51.1% | EKVX NSCLC 19.2% | SN12C renal 28.2% | UO-31 renal 34.2% | TK-10 renal 32.4% | CAKI-1 renal 49% | A498 renal 78.7% | OVCAR-8 ovarian 31.7% | OVCAR-5 ovarian 73.2% | IGROV1 ovarian 75.4% | OVCAR-3 ovarian 37.9% | HS 578T breast 66.4%

COc1ccc(Cc2nn(CC(=O)N/N=C/c3ccc(Br)cc3)c(=O)c3c(C)noc23)cc1
inactive: MDA-MB-231 breast 21.1% | SF-268 CNS 37.3% | UACC-257 melanoma 72.2% | UACC-62 melanoma 54.3% | SK-MEL-28 melanoma 70.2% | EKVX NSCLC 55.1% | SN12C renal 12.4% | CAKI-1 renal 21.4% | A498 renal 21.3% | OVCAR-8 ovarian 33.9% | OVCAR-5 ovarian 59% | IGROV1 ovarian 37.6% | OVCAR-3 ovarian 28.5%
active: 786-0 renal -53.2% | MALME-3M melanoma -8.55% | SF-295 CNS -4.74% | SK-MEL-2 melanoma 7.39% | UO-31 renal -15.7% | TK-10 renal -0.687% | HS 578T breast 2%

O=C1S/C(=C\c2ccc([N+](=O)[O-])cc2)C(=O)N1CCN1CCCCC1
inactive: 786-0 renal 105% | MALME-3M melanoma 118% | MDA-MB-231 breast 102% | SF-268 CNS 112% | SF-295 CNS 111% | UACC-257 melanoma 112% | UACC-62 melanoma 99.6% | SK-MEL-28 melanoma 109% | SK-MEL-2 melanoma 111% | EKVX NSCLC 104% | SN12C renal 98.5% | UO-31 renal 102% | TK-10 renal 106% | CAKI-1 renal 102% | A498 renal 126% | OVCAR-8 ovarian 105% | OVCAR-5 ovarian 114% | IGROV1 ovarian 112% | OVCAR-3 ovarian 116% | HS 578T breast 115%

Fc1ccc(/C=C/c2nc3ccccc3n3c(-c4ccc(Cl)cc4)nnc23)cc1
inactive: 786-0 renal 73.4% | MDA-MB-231 breast 70% | SF-268 CNS 78% | SF-295 CNS 128% | UACC-257 melanoma 96.7% | UACC-62 melanoma 70.2% | SK-MEL-28 melanoma 89.1% | SK-MEL-2 melanoma 102% | EKVX NSCLC 74.6% | SN12C renal 78.1% | UO-31 renal 53.3% | TK-10 renal 112% | CAKI-1 renal 62.3% | A498 renal 111% | OVCAR-8 ovarian 72.6% | OVCAR-5 ovarian 96.3% | IGROV1 ovarian 72.2% | OVCAR-3 ovarian 76.9% | HS 578T breast 80.5%
active: MALME-3M melanoma 7.93%

COc1ccc(C2OC[C@@]3(C)C4CC[C@]5(C)C(CC=C6C7CC(C)(C)CC[C@]7(C(=O)O)CC[C@]65C)[C@@]4(C)C[C@@H](O)[C@@H]3O2)cc1 (stereo not given in full)
inactive: 786-0 renal 94.8% | MALME-3M melanoma 99.3% | MDA-MB-231 breast 110% | SF-268 CNS 88.8% | SF-295 CNS 94.3% | UACC-257 melanoma 96.3% | UACC-62 melanoma 85.3% | SK-MEL-28 melanoma 103% | SK-MEL-2 melanoma 102% | EKVX NSCLC 52.9% | SN12C renal 82% | UO-31 renal 57.9% | TK-10 renal 76% | CAKI-1 renal 73.5% | A498 renal 102% | OVCAR-8 ovarian 73.2% | OVCAR-5 ovarian 108% | IGROV1 ovarian 101% | OVCAR-3 ovarian 74.1% | HS 578T breast 85.3%

O=C(Nc1ccc(OCc2ccc(Cl)cc2)cc1)Nc1ccc(Cl)c(C(F)(F)F)c1
inactive: 786-0 renal 17.2% | MDA-MB-231 breast 13.4% | SF-268 CNS 43.3% | UACC-62 melanoma 16.8% | SK-MEL-28 melanoma 35.6% | SN12C renal 18.2% | TK-10 renal 18.5% | OVCAR-8 ovarian 13.5% | OVCAR-5 ovarian 53.3% | IGROV1 ovarian 47.6% | OVCAR-3 ovarian 29.3% | HS 578T breast 22.1%
active: MALME-3M melanoma -16.6% | SF-295 CNS -12.8% | UACC-257 melanoma -6.05% | SK-MEL-2 melanoma -30% | EKVX NSCLC 2.59% | UO-31 renal 6.65% | CAKI-1 renal 1.19% | A498 renal -12.4%

Nc1nnc(-c2c[nH]c3ncc(Br)cc23)c(-c2c[nH]c3ccc(Br)cc23)n1
active: SK-MEL-2 melanoma 7.13% | A498 renal -13% | OVCAR-3 ovarian 4.38%
inactive: 786-0 renal 36.2% | MALME-3M melanoma 56.1% | MDA-MB-231 breast 65% | SF-268 CNS 46% | SF-295 CNS 44.7% | UACC-257 melanoma 71% | UACC-62 melanoma 24.4% | SK-MEL-28 melanoma 45.6% | EKVX NSCLC 46.2% | SN12C renal 46.9% | UO-31 renal 32.6% | TK-10 renal 67.8% | CAKI-1 renal 28.1% | OVCAR-8 ovarian 34% | OVCAR-5 ovarian 62.1% | IGROV1 ovarian 36.5% | HS 578T breast 24.7%

Cn1cc(-c2cc(N)n3nc(-c4cn(C)c5ccccc45)cc3n2)c2cc(F)ccc21
active: 786-0 renal -89.4% | MALME-3M melanoma -78.5% | MDA-MB-231 breast -56% | SF-268 CNS -63.1% | SF-295 CNS -72.6% | UACC-257 melanoma -86.4% | UACC-62 melanoma -67.7% | SK-MEL-28 melanoma -80.4% | SK-MEL-2 melanoma -92.5% | EKVX NSCLC -50.1% | SN12C renal -67% | UO-31 renal -82.4% | TK-10 renal -58.6% | CAKI-1 renal -80.9% | A498 renal -68.9% | OVCAR-8 ovarian -94.9% | OVCAR-5 ovarian -52.6% | IGROV1 ovarian -41.5% | OVCAR-3 ovarian -75% | HS 578T breast -24.1%

Cn1cc(-c2nnc(N)nc2-c2c[nH]c3ccc(F)cc23)c2cc(Br)cnc21
inactive: 786-0 renal 48% | MALME-3M melanoma 106% | MDA-MB-231 breast 56.1% | SF-268 CNS 60.1% | SF-295 CNS 41% | UACC-257 melanoma 99.6% | UACC-62 melanoma 50.8% | SK-MEL-28 melanoma 52.4% | SK-MEL-2 melanoma 71% | EKVX NSCLC 94% | SN12C renal 72.3% | UO-31 renal 43.1% | TK-10 renal 45.5% | CAKI-1 renal 37.4% | A498 renal 47.1% | OVCAR-8 ovarian 71.5% | OVCAR-5 ovarian 83.3% | IGROV1 ovarian 50.4% | OVCAR-3 ovarian 57.5% | HS 578T breast 52%

Cc1ccc(-c2nc(C#N)c(S(=O)(=O)N3CCN(S(C)(=O)=O)CC3)o2)cc1
active: 786-0 renal -76.2% | MALME-3M melanoma -76.8% | OVCAR-3 ovarian -22%
inactive: MDA-MB-231 breast 77.6% | SF-268 CNS 88.5% | SF-295 CNS 155% | UACC-257 melanoma 57.7% | UACC-62 melanoma 53.4% | SK-MEL-28 melanoma 34.3% | SK-MEL-2 melanoma 75.5% | EKVX NSCLC 101% | SN12C renal 78.1% | UO-31 renal 26.7% | TK-10 renal 97% | CAKI-1 renal 72% | A498 renal 132% | OVCAR-8 ovarian 25.5% | OVCAR-5 ovarian 76.9% | IGROV1 ovarian 54.9% | HS 578T breast 100%

COc1ccc(NCc2cn(-c3ccc(C(=O)O)cc3)nc2-c2ccc(F)cc2)cc1C(F)(F)F
inactive: 786-0 renal 78.2% | MALME-3M melanoma 27.3% | MDA-MB-231 breast 82.6% | SF-268 CNS 53.8% | SF-295 CNS 29.6% | UACC-257 melanoma 64.9% | UACC-62 melanoma 13.4% | SK-MEL-28 melanoma 33.3% | EKVX NSCLC 45.5% | SN12C renal 32.2% | UO-31 renal 35.9% | TK-10 renal 95.7% | CAKI-1 renal 65.2% | A498 renal 112% | OVCAR-8 ovarian 37.5% | OVCAR-5 ovarian 72.4% | IGROV1 ovarian 49.9% | OVCAR-3 ovarian 53.4% | HS 578T breast 48.7%
active: SK-MEL-2 melanoma -30.9%

COc1cc(C2CC(c3ccc(Oc4ccc(Cl)cc4)cc3)=NN2c2nc(-c3ccc(Cl)cc3)c(C#N)c(N3CCOCC3)n2)cc(OC)c1OC (stereo not given)
inactive: 786-0 renal 98.8% | MALME-3M melanoma 106% | MDA-MB-231 breast 100% | SF-268 CNS 104% | SF-295 CNS 107% | UACC-257 melanoma 101% | UACC-62 melanoma 91.2% | SK-MEL-28 melanoma 97.8% | SK-MEL-2 melanoma 106% | EKVX NSCLC 94.5% | SN12C renal 91.4% | UO-31 renal 79.2% | TK-10 renal 96.1% | CAKI-1 renal 79% | A498 renal 114% | OVCAR-8 ovarian 104% | OVCAR-5 ovarian 101% | IGROV1 ovarian 106% | OVCAR-3 ovarian 117% | HS 578T breast 104%
